Screening data from PubChem.
This is a sample that favours compounds with a hit; in the whole collection about 14% have one here.
AID923: qHTS Assay for Allosteric/Competitive Inhibitors of Caspase-1: Spectroscopic Profiling in AFC Spectral Region; actives 1.1% (n = 75,000); compound fluorescence, AFC spectral region (405/520 nm); Potency, µM (series often up to 57.5 µM), for the others: at the top dose fluorescence increase, hits mostly activators; note: potency is the fitted concentration of half-maximal effect; 0% is about no effect
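Baseline compound fluorescence (AFC region, 405 nm ex/520 nm em) taken from the intercept of kinetic reads with 50 nM caspase-1 and 5 uM Ac-WEHD-AFC; normalized to an on-plate AFC standard curve; compounds titrated up to 57 uM.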
4MU fluor: qHTS Assay for Spectroscopic Profiling in 4-MU Spectral Region; compound autofluorescence, 340/450 nm, 4-MU equivalents; stronger effect = higher value; actives 11% (n = 59,000); AID 589, 2007; max dye-equivalent concentration, M; in the data active = max dye-equivalent concentration above about 10 nM; inconclusive = mostly about 1.1 nM to 9.6 nM
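Compounds in 100 mM Tris, pH 8.0, incubated 15 min at room temperature, then fluorescence read at 340 nm excitation/450 nm emission. Signal converted to 4-MU dye-equivalent concentration using an on-plate six-point 4-MU standard curve.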
CRE Fsk mod: Cell signaling CRE-BLA (Fsk stim) | CHO CRE-bla reporter (cAMP response element driving beta-lactamase), forskolin EC10, beta-lactamase ratio | Potency, µM (doses to about 38.2 µM), for inactives: at the top dose activity change, negative = inhibition, most hits filed as activators | AID 662, 2007 | actives 2.5% (n = 71,000); active = well fitted activation curve with a large enough effect in the signal ratio, with a control signal flat, not every such curve was filed as active; inconclusive = small, poorly fitted or top-dose-only effect, or effect the other way, or a change in a side signal; the % refers to the signal ratio; note: potency is the fitted concentration of half-maximal effect; % of control where 0% means no effect
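Using CellSensor CRE-bla CHO cells in Opti-MEM with 0.5% dialyzed FBS, compounds were titrated with EC10 NKH 477 for 3 h at 37 °C. CCF4 ratio (460/530 nm) gave %Activity; AC50 derived.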
HSD17B inh: qHTS Assay for Inhibitors of HSD17B4, hydroxysteroid (17-beta) dehydrogenase 4 | AID 893, 2007 | Potency, µM (doses to about 57.1 µM), for inactives: at the top dose activity change, negative = inhibition, actives largely listed as inhibitors | recombinant HSD17B10, NADH fluorescence kinetic | actives 7.6% (n = 75,000) | 3-hydroxyacyl-CoA dehydrogenase type-2 (Homo sapiens), Q99714;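 note: the protocol describes HADH2 (HSD17B10) and not the HSD17B4 of the title; potency is the fitted concentration of half-maximal effect; % is set by controls: 0 for no effect and ±100 for the full control effect; nearly all actives have a fitted effect of over 70% in size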
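Enzyme plus compound, 15 min room temperature; substrate mix added (NAD+ 1 mM, beta-hydroxybutyryl-CoA 90 uM final); plates read kinetically for NADH fluorescence. HADH2 was His-tagged, E. coli-derived, 20 nM.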
HADH2 inh: qHTS Assay for Inhibitors of HADH2 (Hydroxyacyl-Coenzyme A Dehydrogenase, Type II); 3-hydroxyacyl-CoA dehydrogenase type-2 (Homo sapiens), Q99714; recombinant HADH2, NADH fluorescence, beta-hydroxybutyryl-CoA; Potency, µM (titrated, usually from 57.1 µM), without a hit: at the top dose activity change, negative = inhibition, actives largely listed as inhibitors; actives 3.4% (n = 73,000); AID 886, 2007; note: potency is the fitted concentration of half-maximal effect; % is set by controls: 0 for no effect and ±100 for the full control effect; nearly all actives have a fitted effect of over 60% in size
Target sequence (Q99714 whole entry, looked up, one chain of several): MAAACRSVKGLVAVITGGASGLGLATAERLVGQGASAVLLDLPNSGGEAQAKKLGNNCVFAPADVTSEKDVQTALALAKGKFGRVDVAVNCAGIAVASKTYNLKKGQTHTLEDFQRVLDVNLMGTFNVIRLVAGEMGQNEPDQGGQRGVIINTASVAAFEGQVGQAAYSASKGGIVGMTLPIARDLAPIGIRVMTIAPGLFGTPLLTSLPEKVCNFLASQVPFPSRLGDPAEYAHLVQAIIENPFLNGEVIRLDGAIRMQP
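Buffer 100 mM Tris-HCl pH 9.0/0.01% Tween-20; HADH2 20 nM; NAD+ 1 mM; beta-hydroxybutyryl-CoA 90 uM (all final). 15 min cpd preincubation, RT.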
A350 fluor: qHTS Assay for Spectroscopic Profiling in A350 Spectral Region; actives 11% (n = 59,000); Compound autofluorescence, 340/450 nm, Alexa 350 dye-equivalents; stronger effect = higher value; AID 590, 2007; max dye-equivalent concentration, M; in the data active = max dye-equivalent concentration above about 10 nM; inconclusive = mostly about 1.1 nM to 9.6 nM
* = called active by the depositor; [ ] = dose if it differs, or a comment. Unless noted, calls come from the whole dose curve; as a rule, active = well fitted curve in the direction sought with a large enough effect; inconclusive = small, poorly fitted or top-dose-only effect, or another doubt; inactive = no such curve, though single readings can be large; an effect the other way counts as inactive or inconclusive.

For CCOC(=O)c1[nH]c2ccc(Br)cc2c1NC(=O)CNC the results were 4MU fluor inactive and A350 fluor inactive.
For O=C(O)CSc1nnc(-c2ccco2)o1 the results were AID923 -0.6%, 4MU fluor inactive, CRE Fsk mod -5.3%, HSD17B inh 0.9%, HADH2 inh 1.9% and A350 fluor inactive.
O=C(O)CC(NCc1ccco1)C(=O)OCC1CCCO1 (centres undefined) was read as 4MU fluor 1.98e-08M* and A350 fluor 2.3e-08M*.
For CCOc1ccc(-c2nnn(CC(=O)c3cc(OC)ccc3OC)n2)cc1 the results were AID923 1.6%, 4MU fluor 3.66e-07M*, CRE Fsk mod 0.5%, HSD17B inh 6.31µM*, HADH2 inh inconclusive and A350 fluor 3.52e-07M*.
O=C1NC(=O)C(c2ccccc2[N+](=O)[O-])=C1Nc1ccc(O)c(Cl)c1 was read as AID923 -3.6%, 4MU fluor inconclusive, CRE Fsk mod inconclusive, HSD17B inh 12.6µM*, HADH2 inh 0.199µM* and A350 fluor inconclusive.
For CCC(C)(C)NC(=O)C1CCN(c2nc(C)cc(C)n2)CC1 the results were AID923 2.0%, 4MU fluor inactive, CRE Fsk mod 0.8%, HSD17B inh inconclusive, HADH2 inh 3.6% and A350 fluor inactive.
COC(=O)c1c(NC(=O)c2ccc(Br)s2)sc2c1CCC2 was read as AID923 7.9%, 4MU fluor 1.24e-08M*, CRE Fsk mod -2.8%, HSD17B inh inconclusive, HADH2 inh inconclusive and A350 fluor 1.02e-08M*.
For CC(=O)Nc1ccc(S(=O)(=O)Nc2nc3ccccc3nc2Sc2nncn2C)cc1 the results were AID923 17.8%, 4MU fluor 5.07e-08M*, CRE Fsk mod -9.4%, HSD17B inh inconclusive, HADH2 inh inconclusive and A350 fluor 5.3e-08M*.
`Cc1cccc(-c2nnc3n2N=C(c2ccc(Br)cc2)CS3)c1` gave 4MU fluor inactive and A350 fluor inactive.
`O=C(O)c1c[nH]c2cc(OCc3ccccc3)ccc2c1=O` gave AID923 -2.1%[11.5 µM], 4MU fluor inactive, CRE Fsk mod -4.6%[7.6 µM], HSD17B inh -2.8%[11.4 µM], HADH2 inh 12.7%[11.4 µM] and A350 fluor inactive.
Screening O=C(CC1CCCCC1)NCc1cn2ccsc2n1 returned AID923 -1.5%, 4MU fluor inactive, CRE Fsk mod -2.8%, HSD17B inh -4.8%, HADH2 inh 5.3% and A350 fluor inactive.
`COc1cc2[nH]c(=O)n(CCC(=O)N3CCN(c4cc(Cl)ccc4C)CC3)c(=O)c2cc1OC` gave AID923 1.3%, 4MU fluor inactive, CRE Fsk mod 3.6%, HSD17B inh -18.8%, HADH2 inh -23.2% and A350 fluor inactive.
Screening CC(=O)N1CCC2(CC1)CN(c1ccccc1)C2 returned AID923 3.4%, 4MU fluor inactive, CRE Fsk mod -1.9%, HSD17B inh -0.4%, HADH2 inh 1.1% and A350 fluor inactive.
O=C(NCc1ccccc1)N(Cc1cc2cc3c(cc2[nH]c1=O)OCO3)CC1CCCO1 (centres undefined) was read as AID923 2.5%, 4MU fluor 3.61e-07M*, CRE Fsk mod 3.5%, HSD17B inh 25.1µM*, HADH2 inh inconclusive and A350 fluor 3.06e-07M*.
CN(C)Cc1ccccc1-c1nc(N(C)C)c2ccccc2n1 was read as AID923 2.6%, 4MU fluor inactive, CRE Fsk mod 3.98µM*, HSD17B inh 6.4%, HADH2 inh -0.7% and A350 fluor inactive.
Screening CC(C)n1c(SCC(N)=O)nc2c1c(=O)[nH]c(=O)n2C returned AID923 0.9%, 4MU fluor inactive, CRE Fsk mod 7.2%, HSD17B inh -13.1%, HADH2 inh inconclusive and A350 fluor inactive.
Cc1ccc2cc(CN(CCN3CCOCC3)Cc3nnnn3Cc3ccco3)c(=O)[nH]c2c1C was read as AID923 9.1%, 4MU fluor inactive, CRE Fsk mod -4.9%, HSD17B inh inconclusive, HADH2 inh 2.8% and A350 fluor inactive.
For c1coc(Cn2c(SCc3nc4ccccc4[nH]3)nnc2-c2cccs2)c1 the results were AID923 1.4%, 4MU fluor inactive, CRE Fsk mod -5.2%, HSD17B inh 1.8%, HADH2 inh 0.8% and A350 fluor inactive.
O=C(CSc1nnc(-c2cccs2)n1-c1ccccc1)N1CCc2ccccc21 was read as AID923 0.7%, 4MU fluor inactive, CRE Fsk mod -2.3%, HSD17B inh 11.9%, HADH2 inh 1.7% and A350 fluor inactive.
Screening CCCCCCNC(=O)c1c(N)n(/N=C/c2ccco2)c2nc3ccccc3nc12 returned AID923 7.5%, 4MU fluor 2.69e-08M*, CRE Fsk mod inconclusive, HSD17B inh -13.2%, HADH2 inh 1.6% and A350 fluor 3.21e-08M*.
Cc1c(NC(=O)c2ccc3c(c2)OCO3)cccc1-c1nc2ccccc2o1 was read as AID923 1.2%, 4MU fluor inactive, CRE Fsk mod -21.3%, HSD17B inh -28.4%, HADH2 inh 7.0% and A350 fluor inactive.
CCCCS(=O)(=O)c1sc2nc3c(cc2c1N)CCCC3 was read as AID923 2.6%, 4MU fluor 2.09e-08M*, CRE Fsk mod inconclusive, HSD17B inh 31.6µM*, HADH2 inh -2.7% and A350 fluor 1.88e-08M*.
CCSc1ccc2nnc(-c3ccc(F)cc3)n2n1 was read as AID923 -1.1%, 4MU fluor inconclusive, CRE Fsk mod inconclusive, HSD17B inh 31.6µM*, HADH2 inh -26.1% and A350 fluor inconclusive.
Screening Cc1ccc2[nH]c(=O)c(CN(CCO)C(=O)NCc3ccccc3)cc2c1 returned AID923 -1.2%, 4MU fluor inactive, CRE Fsk mod 1.3%, HSD17B inh inconclusive, HADH2 inh -1.6% and A350 fluor inconclusive.
For Cc1csc2ncc(C(=O)NCc3ccccc3Cl)c(=O)n12 the results were AID923 -3.1%, CRE Fsk mod inconclusive, HSD17B inh 31.6µM* and HADH2 inh 11.2%.
